Records with an inconclusive call do not appear. Activity calls are given as the source filed them. Unless noted, calls follow the shape of the dose curve; as a rule, active = well fitted curve in either direction with a large enough effect (not every such curve was filed as active); inconclusive = small, poorly fitted or top-dose-only effect, or another doubt; inactive = flat fitted curve, though single readings scatter.
Experiments:
[1] = biological target: Lysosomal acid glucosylceramidase (Homo sapiens) (UniProt P04062); test: Glucocerebrosidase-p2 (AID 348; in the data active = potency below about 10 µM; also: potency is read from the fitted curve at half-maximal effect); settings: purified GBA, blue fluorogenic substrate, 40 min
Summary of the method: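 Normal human glucocerebrosidase (0.2 nM) with blue fluorogenic substrate (80 uM final) in citrate/phosphate pH 5.9 with 10mM sodium taurocholate, 0.01% tween-20; 40 min RT, NaOH/glycine stop; fluorescence Ex 365/Em 440; AC50 from a titration from 0.6 nM upwards.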

[2] = AP1 Signaling Pathway (AID 357); settings: ME-180 AP-1-bla reporter, EGF-induced, beta-lactamase ratio, 5 h; at 7.69 µM (top of the series) unless noted;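 also: ME-180 reporter cells stimulated with EGF at its EC50 level; % is scaled to controls: 0 for no effect and ±100 for the full control effect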
Summary of the method: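 In this screen, ME-180 cells in Opti-MEM with 0.5% dialyzed FBS received EC50 EGF and compound titrations for 5 h. AP-1 reporter beta-lactamase was detected via CCF4 ratio, giving AC50 for positive and negative modulators.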

[3] = biological target: Cytochrome P450 1A2 (Homo sapiens) (UniProt P05177); test: p450-cyp1a2 (AID 410; calls by dose curve; also: potency is read from the fitted curve at half-maximal effect;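 as to activity change, negative = inhibition: -100% = full effect of reference inhibitor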); settings: recombinant CYP1A2, luciferin-ME demethylation, luminescence; series mostly up to 57 µM
Summary of the method: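 20nM CYP1A2, 100uM Luciferin-ME (=Km), 100mM KPO4; cpd 10 min RT; +NADPH regen, 60 min RT; stop/detect 20 min; luminescence. Normalized to furafylline 57 uM = full inhibition.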

[4] = NFAT Signaling Pathway (AID 444); settings: Jurkat NFAT-bla M1, carbachol, beta-lactamase ratio, 5 h; at 7.69 µM (top of the series) unless noted;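 also: carbachol stimulus at about its EC50 of 1 µM final; % is scaled to controls: 0 for no effect and ±100 for the full control effect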
Summary of the method: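 Jurkat cells carrying an NFAT-driven β-lactamase reporter and co-transfected muscarinic M1 receptor were treated with compound plus carbachol (1 uM final, an EC50 level) for 5 h at 37 °C. CCF4 loading followed for 1 h at RT; 460/530 nm ratio gave %activity.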

[5] = Stat Signaling Pathway (AID 446); settings: ME-180 SIE beta-lactamase reporter, IL-6 stimulated, 5 h; at 7.69 µM (top of the series) unless noted;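 also: ME-180 cervical cancer cells given 40 pM IL-6 alongside compound; SIE-controlled beta-lactamase reporter measured as 460/530 nm FRET emission ratio; % is scaled to controls: 0 for no effect and ±100 for the full control effect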
Summary of the method: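 Emission at 460 and 530 nm (excitation 405 nm) reports SIE-controlled beta-lactamase in ME-180 cells. Cells received compound with 40 pM IL-6 for 5 hrs at 37 C; data scaled between 300 pM IL-6 and 125 nM JAK-inhibitor controls.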

[6] = biological target: Glucocorticoid receptor (Homo sapiens) (UniProt P04150); test: GR-EFC Redistribution (AID 451; calls by dose curve; also: potency is read from the fitted curve at half-maximal effect); settings: CHO-K1 GR-EFC translocation, beta-gal luminescence, 2 h
Summary of the method: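 CHO-K1 cells stably expressing nuclear-localized β-gal enzyme acceptor and GR fused C-terminally to the enzyme donor fragment; ligand-driven nuclear translocation restores β-gal by complementation. Compounds titrated up to 46 uM final, 2 h at 37 °C; luminescence read.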

[7] = biological target: Mitogen-activated protein kinase 10 (Mus musculus) (UniProt Q61831); test: JNK3 AlphaScreen Assay (AID 530); settings: JNK3 lysate, c-Jun phosphorylation; series mostly up to 57.1 µM;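 also: kinase came from lysate of stimulated human HepG2 cells; signal reports phosphorylation of biotinylated GST-cJun 1-79 at Ser73 with 10 µM ATP; % is scaled to controls: 0 for no effect and ±100 for the full control effect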
Summary of the method: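 Biotinylated GST-cJun(1-79) served as substrate for JNK3 in HepG2 lysates stimulated with IL-1beta and TNF-alpha. ATP was 10 uM final, pH 7.6. Ser73 phosphorylation was quantified by AlphaScreen (680 nm excitation).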

[8] = biological target: 3',5'-cyclic-AMP phosphodiesterase 4B (Homo sapiens) (UniProt Q07343); test: qHTS Assay for Inhibitors of PDE-IV (AID 607; active = well fitted activation curve with a large enough effect in the main read-out, with a control signal flat, not every such curve was filed as active; also: % of control where 0% means no effect); settings: HEK293 ACTOne CNG channel cells, membrane potential fluorescence; series mostly up to 22.9 µM
Summary of the method: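 The readout is membrane depolarisation from a cAMP-sensing CNG channel, detected with a potential dye at ex 535/em 590. Cells were HEK293-derived (endogenous PDE-IV) at 1000 cells/well, titrated up to 22.9 uM final.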

[9] = biological target: Cytochrome P450 3A4 (Homo sapiens) (UniProt P08684); test: qHTS Assay for Inhibitors and Substrates of Cytochrome P450 3A4 (AID 884; active = well fitted curve in the direction sought with a large enough effect; an effect the other way counts as inactive or inconclusive; also: nearly all actives have a fitted effect of over 50% in size; also: potency is read from the fitted curve at half-maximal effect); settings: recombinant CYP3A4, Luciferin-PPXE luminescence; series mostly up to 57.1 µM
Summary of the method: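 Luminescent readout of luciferin produced by CYP3A4 (20 nM) dealkylation of Luciferin-PPXE, 25 uM (its KM). NADPH-driven reaction ran 60 min at RT after 10 min compound preincubation; data scaled to 57 uM ketoconazole as 100% inhibition.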

[10] = biological target: Cytochrome P450 3A4 (Homo sapiens) (UniProt P08684); test: qHTS Assay for Activators of Cytochrome P450 3A4 (AID 885; active = well fitted curve in the direction sought with a large enough effect; an effect the other way counts as inactive or inconclusive; also: nearly all actives have a fitted effect of over 65% in size; also: potency is read from the fitted curve at half-maximal effect); settings: recombinant CYP3A4, Luciferin-PPXE luminescence, 60 min; series mostly up to 57.1 µM
Summary of the method: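 Activators are scored by enhanced luminescence from CYP3A4 conversion of luciferin-PPXE (25uM, equal to KM) to luciferin, after 60 min at RT with an NADPH-regenerating system.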

[11] = biological target: Cytochrome P450 2D6 (Homo sapiens) (UniProt P10635); test: qHTS Assay for Inhibitors and Substrates of Cytochrome P450 2D6 (AID 891; active = well fitted curve in the direction sought with a large enough effect; an effect the other way counts as inactive or inconclusive; also: potency is read from the fitted curve at half-maximal effect; nearly all actives have a fitted effect of over 60% in size); settings: recombinant CYP2D6, luciferin-ME EGE luminescence; series mostly up to 57.1 µM
Summary of the method: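 Luminescent read-out of luciferin formed by 5 nM human CYP2D6 demethylating 30 uM Luciferin-ME EGE (Km level) over 60 min at room temperature after NADPH regeneration addition. Data normalized to full inhibition by 1.43 uM quinidine.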

[12] = biological target: Cytochrome P450 2C19 (Homo sapiens) (UniProt P33261); test: qHTS Assay for Inhibitors and Substrates of Cytochrome P450 2C19 (AID 899; active = well fitted curve in the direction sought with a large enough effect; an effect the other way counts as inactive or inconclusive; also: nearly all actives have a fitted effect of over 60% in size; also: potency is read from the fitted curve at half-maximal effect); settings: recombinant CYP2C19, luciferin-H EGE luminescence; series mostly up to 57.1 µM
Summary of the method: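 Human CYP2C19 (5nM) with Luciferin-H EGE at 10uM (its KM) in 50mM KPO4 was preincubated with compound for 10 min at 37C. NADPH regeneration started a 60 min 37C reaction. Luciferin was read by luminescence, normalized to 57uM ketoconazole.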

[13] = qHTS Assay for Lipid Storage Modulators (AID 1519; calls by dose curve); settings: Drosophila S3 cells, BODIPY lipid droplet/cell ratio, laser cytometry, cells loaded with oleic acid; for activity change, negative = inhibition: at 57.5 µM (top of the series)
Summary of the method: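 Cells seeded at 5,000 per well were treated with compounds over a concentration series and loaded with oleic acid (400 uM, as added). Lipid droplet fluorescence (488 nm excitation, 500-530 nm channel) was read by laser-scanning cytometry and normalized to 20 uM Triacsin C.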

[14] = Confirmation and Secondary Assay for Modulators of Hemoglobin Beta Chain Splicing at IVS2 654 locus (AID 910; active = well fitted curve in the direction sought with a large enough effect; an effect the other way counts as inactive or inconclusive; also: % of control where 0% means no effect); settings: HeLa EGFP-654 splicing reporter, GFP fluorescence, 48 h; series mostly up to 38.3 µM
Summary of the method: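 HeLa cells stably carrying EGFP interrupted by mutant beta-globin IVS2-654 intron (CMV-driven) were treated with compound for 2 days at 37C; corrected splicing was scored as total peak GFP intensity per well (488 nm excitation, 500-520 nm emission).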

[15] = Confirmation and Secondary Assay for Modulators of Hemoglobin Beta Chain Splicing at IVS2 705 locus (AID 930; active = well fitted curve in the direction sought with a large enough effect; an effect the other way counts as inactive or inconclusive;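 also: HeLa cells stably expressing the EGFP-705 splicing reporter; GFP fluorescence per well restored by corrected splicing of the IVS2-705 intron in EGFP; % of control where 0% means no effect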); settings: HeLa EGFP-705 splicing reporter, GFP fluorescence, 48 h; series mostly up to 38.3 µM
Summary of the method: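 HeLa cells stably carrying EGFP interrupted by mutant beta-globin intron 2 (IVS2-705) treated 2 days at 37C with compound; 500 nM antisense PNA as control. Correct splicing read as total peak GFP intensity per well by laser-scanning cytometry.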

[16] = biological target: Ubiquitin carboxyl-terminal hydrolase 1 (Homo sapiens) (UniProt O94782); test: Inhibitors of USP1/UAF1: Pilot qHTS (AID 504865; active = well fitted curve in the direction sought with a large enough effect; an effect the other way counts as inactive or inconclusive; also: potency is read from the fitted curve at half-maximal effect; nearly all actives have a fitted effect of over 35% in size); settings: purified USP1/UAF1, Ub-rhodamine cleavage fluorescence; series mostly up to 54.9 µM
Summary of the method: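 Kinetic fluorescence assay: 1nM USP1/UAF1, 15 min compound preincubation, then 150nM Ub-Rho; 480/540 nm.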

[17] = qHTS Assay for Identification of Small Molecule Agonists for Hypoxia Response Element Signaling Pathway (AID 914; active = well fitted activation curve with a large enough effect in the signal ratio, with a control signal flat, not every such curve was filed as active; the % refers to the signal ratio; also: % of control where 0% means no effect); settings: ME-180 (cervical carcinoma) HRE-bla reporter, beta-lactamase ratio, CoCl2, 17 h; activation: stronger effect = higher value
Summary of the method: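 HRE-bla ME-180 cells with beta-lactamase reporter under hypoxia response element, compounds with EC50 CoCl2 for 17 hours at 37 C. CCF4 substrate, 460nm/530nm emission ratio gave %Activity; AC50 from titration series.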

[18] = measured here: cell count channel max response
[19] = measured here: lipid channel max response

Sequence of Cytochrome P450 1A2 (Homo sapiens) (P05177 whole entry, looked up): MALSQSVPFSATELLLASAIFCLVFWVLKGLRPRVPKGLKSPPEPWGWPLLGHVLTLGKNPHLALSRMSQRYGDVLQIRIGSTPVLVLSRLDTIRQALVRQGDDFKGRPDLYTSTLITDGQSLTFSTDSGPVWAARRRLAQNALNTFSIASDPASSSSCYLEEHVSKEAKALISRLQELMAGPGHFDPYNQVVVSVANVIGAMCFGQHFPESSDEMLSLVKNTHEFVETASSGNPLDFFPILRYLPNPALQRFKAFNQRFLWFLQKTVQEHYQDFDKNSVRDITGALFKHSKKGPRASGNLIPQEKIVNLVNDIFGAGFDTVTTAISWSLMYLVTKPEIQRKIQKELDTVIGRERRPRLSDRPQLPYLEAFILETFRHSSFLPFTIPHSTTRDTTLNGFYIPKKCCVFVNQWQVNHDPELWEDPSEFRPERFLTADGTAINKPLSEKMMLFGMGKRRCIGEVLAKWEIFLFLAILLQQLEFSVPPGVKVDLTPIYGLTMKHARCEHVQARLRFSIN
Sequence of 3',5'-cyclic-AMP phosphodiesterase 4B (Homo sapiens) (Q07343 whole entry, looked up): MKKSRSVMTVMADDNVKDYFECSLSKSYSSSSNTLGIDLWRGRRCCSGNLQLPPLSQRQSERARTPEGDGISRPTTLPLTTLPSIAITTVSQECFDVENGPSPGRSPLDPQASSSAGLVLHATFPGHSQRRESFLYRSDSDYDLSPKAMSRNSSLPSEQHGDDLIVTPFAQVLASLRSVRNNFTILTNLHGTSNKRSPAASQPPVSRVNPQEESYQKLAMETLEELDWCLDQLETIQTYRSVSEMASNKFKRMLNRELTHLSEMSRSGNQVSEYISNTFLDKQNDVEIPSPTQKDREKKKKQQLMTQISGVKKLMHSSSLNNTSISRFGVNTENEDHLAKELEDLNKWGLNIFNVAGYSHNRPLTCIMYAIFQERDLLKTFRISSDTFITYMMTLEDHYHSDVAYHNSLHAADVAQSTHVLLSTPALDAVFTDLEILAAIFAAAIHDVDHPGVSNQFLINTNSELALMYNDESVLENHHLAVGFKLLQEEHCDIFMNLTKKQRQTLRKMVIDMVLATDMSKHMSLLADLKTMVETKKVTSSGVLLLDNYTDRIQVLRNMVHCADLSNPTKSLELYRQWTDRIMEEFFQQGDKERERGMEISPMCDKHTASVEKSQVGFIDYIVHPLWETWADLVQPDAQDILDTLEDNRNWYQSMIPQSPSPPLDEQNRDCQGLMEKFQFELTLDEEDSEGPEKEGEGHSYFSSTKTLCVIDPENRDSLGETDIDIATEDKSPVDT
Sequence of Cytochrome P450 3A4 (Homo sapiens) (P08684 whole entry, looked up): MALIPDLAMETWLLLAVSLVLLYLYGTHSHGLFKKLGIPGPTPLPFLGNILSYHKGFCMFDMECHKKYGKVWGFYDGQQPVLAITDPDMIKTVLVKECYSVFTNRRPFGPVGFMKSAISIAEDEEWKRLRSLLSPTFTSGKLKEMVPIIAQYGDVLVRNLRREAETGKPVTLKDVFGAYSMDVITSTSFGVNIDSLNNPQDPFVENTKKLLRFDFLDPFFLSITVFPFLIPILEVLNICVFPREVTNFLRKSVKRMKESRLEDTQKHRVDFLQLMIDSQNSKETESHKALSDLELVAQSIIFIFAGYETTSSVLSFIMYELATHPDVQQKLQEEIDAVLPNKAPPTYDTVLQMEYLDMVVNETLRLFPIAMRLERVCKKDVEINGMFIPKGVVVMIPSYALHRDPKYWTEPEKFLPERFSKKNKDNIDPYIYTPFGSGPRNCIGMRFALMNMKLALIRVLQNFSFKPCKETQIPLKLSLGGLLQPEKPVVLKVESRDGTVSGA
Sequence of Glucocorticoid receptor (Homo sapiens) (P04150 whole entry, looked up, the tested form may be a part): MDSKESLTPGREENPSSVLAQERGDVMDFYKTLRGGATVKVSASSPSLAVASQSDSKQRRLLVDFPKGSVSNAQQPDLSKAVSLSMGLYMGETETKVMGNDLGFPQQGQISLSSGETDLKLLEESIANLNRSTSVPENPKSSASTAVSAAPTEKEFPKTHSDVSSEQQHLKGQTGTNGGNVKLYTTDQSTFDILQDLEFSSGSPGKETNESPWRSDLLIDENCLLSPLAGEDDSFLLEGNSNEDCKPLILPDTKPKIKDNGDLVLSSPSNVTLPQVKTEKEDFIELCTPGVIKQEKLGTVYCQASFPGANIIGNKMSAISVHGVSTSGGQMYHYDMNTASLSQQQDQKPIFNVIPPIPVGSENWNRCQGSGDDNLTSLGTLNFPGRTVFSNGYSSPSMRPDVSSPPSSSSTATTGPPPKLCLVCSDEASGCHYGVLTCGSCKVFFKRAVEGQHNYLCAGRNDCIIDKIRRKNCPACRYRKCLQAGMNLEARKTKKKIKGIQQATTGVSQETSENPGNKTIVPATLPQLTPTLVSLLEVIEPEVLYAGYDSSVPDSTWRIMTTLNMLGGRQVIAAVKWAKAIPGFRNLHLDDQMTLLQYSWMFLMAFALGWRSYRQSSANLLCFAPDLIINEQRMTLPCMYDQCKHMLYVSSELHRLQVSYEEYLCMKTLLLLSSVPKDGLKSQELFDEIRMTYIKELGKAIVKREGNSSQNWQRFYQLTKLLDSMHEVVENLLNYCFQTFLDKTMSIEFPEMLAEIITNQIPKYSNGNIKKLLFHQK
Sequence of Lysosomal acid glucosylceramidase (Homo sapiens) (P04062 whole entry, looked up): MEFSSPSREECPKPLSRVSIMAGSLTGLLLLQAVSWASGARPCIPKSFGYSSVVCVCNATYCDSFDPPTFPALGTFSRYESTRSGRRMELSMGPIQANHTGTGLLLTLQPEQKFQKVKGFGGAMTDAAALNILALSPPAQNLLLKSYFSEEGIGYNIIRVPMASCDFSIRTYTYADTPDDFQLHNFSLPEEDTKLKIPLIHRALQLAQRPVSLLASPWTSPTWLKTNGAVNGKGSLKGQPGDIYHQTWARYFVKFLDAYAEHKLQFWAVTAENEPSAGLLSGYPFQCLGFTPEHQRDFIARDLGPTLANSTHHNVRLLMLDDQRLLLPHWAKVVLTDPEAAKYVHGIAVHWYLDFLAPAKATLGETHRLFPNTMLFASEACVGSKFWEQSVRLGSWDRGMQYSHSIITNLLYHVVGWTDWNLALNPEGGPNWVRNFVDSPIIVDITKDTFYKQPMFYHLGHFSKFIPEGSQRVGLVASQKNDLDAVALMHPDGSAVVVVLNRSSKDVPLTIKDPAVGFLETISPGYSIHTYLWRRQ
Sequence of Cytochrome P450 2D6 (Homo sapiens) (P10635 whole entry, looked up): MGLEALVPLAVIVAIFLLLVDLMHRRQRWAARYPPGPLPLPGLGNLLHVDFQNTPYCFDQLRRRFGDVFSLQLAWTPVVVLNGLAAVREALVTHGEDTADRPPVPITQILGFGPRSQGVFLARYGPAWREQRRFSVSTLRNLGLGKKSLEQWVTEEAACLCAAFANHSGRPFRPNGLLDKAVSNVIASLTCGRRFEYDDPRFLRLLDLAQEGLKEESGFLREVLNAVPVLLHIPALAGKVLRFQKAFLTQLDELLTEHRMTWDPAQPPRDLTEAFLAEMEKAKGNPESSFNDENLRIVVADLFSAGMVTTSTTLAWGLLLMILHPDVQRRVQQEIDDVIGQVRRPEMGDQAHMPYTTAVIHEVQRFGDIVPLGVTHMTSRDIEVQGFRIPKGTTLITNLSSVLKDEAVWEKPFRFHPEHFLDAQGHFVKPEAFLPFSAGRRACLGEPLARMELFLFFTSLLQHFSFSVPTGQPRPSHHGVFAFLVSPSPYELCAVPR
Sequence of Cytochrome P450 2C19 (Homo sapiens) (P33261 whole entry, looked up): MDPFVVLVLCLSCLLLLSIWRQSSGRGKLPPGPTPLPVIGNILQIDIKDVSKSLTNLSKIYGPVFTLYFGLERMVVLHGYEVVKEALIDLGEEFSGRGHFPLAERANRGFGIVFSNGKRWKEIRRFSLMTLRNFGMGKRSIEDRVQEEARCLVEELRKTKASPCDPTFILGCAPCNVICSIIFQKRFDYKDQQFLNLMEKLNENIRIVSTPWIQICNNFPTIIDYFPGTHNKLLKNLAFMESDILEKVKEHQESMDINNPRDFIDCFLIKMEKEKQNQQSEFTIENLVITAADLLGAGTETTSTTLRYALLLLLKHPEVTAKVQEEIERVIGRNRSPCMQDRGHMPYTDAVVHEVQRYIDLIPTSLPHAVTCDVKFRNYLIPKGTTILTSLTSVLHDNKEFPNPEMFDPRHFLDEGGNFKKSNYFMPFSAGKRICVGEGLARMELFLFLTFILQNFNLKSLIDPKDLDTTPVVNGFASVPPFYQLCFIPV
Sequence of Ubiquitin carboxyl-terminal hydrolase 1 (Homo sapiens) (O94782 whole entry, looked up): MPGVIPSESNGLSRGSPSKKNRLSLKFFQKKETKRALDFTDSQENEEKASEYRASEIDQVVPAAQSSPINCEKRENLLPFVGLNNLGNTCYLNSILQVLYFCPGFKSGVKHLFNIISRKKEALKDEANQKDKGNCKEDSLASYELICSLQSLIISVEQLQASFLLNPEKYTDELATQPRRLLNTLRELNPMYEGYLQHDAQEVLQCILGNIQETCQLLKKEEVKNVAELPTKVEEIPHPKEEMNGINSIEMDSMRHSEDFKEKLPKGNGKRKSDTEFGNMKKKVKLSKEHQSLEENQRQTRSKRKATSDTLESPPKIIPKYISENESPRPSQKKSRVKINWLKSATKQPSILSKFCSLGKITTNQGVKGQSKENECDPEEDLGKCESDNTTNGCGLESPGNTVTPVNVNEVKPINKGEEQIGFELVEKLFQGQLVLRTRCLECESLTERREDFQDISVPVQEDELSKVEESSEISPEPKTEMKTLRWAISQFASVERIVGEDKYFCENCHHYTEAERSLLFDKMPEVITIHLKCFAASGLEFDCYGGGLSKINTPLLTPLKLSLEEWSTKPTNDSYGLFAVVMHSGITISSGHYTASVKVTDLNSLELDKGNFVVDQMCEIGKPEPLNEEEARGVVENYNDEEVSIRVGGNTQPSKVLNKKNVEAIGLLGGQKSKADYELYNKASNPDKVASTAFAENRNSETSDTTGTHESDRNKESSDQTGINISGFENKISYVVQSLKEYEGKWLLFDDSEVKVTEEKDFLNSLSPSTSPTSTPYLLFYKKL

SMILES | Potency [1] | activity change, negative = inhibition [2] | Potency [3] | activity change, negative = inhibition [4] | activity, negative = inhibition [5] | Potency [6] | Potency [7] | Potency [8] | Potency [9] | Potency [10] | Potency [11] | Potency [12] | activity change, negative = inhibition [13] | max response [13, 18] | max response [13, 19] | Potency [14] | outcome [15] | Potency [16] | activation [17]
O=S(=O)(c1ccccc1)N1CCC[C@@]2(CCN(Cc3nccs3)C2)C1 | > 11.4 µM (inactive) | -10.5% (inactive) | 15.8 µM (active) | -1.46% (inactive) | -1.53% (inactive) | > 46 µM (inactive) | inactive | inactive | 3.16 µM (active) | inactive | 2.51 µM (active) | 7.94 µM (active) | 0.281% (inactive) | 10.8% | 15.6% | – | – | – | –
COc1ccccc1-c1nccc(NCc2cccc(C)c2)n1 | > 11.4 µM (inactive) | -2.08% (inactive) | 0.631 µM (active) | -5.48% (inactive) | – | > 46 µM (inactive) | inactive | – | 6.31 µM (active) | inactive | 1.58 µM (active) | – | -4.4% (inactive) | -19.8% | -23.8% | inactive | inactive | 22.4 µM (active) | –
O=C(c1cccc(F)c1)N1CCC2(CC1)CCN(C(c1ccccc1)c1ccccc1)CC2 | > 11.4 µM (inactive) | 2.86% (inactive) | 10 µM (active) | – | -6.67% (inactive) | > 46 µM (inactive) | inactive | inactive | inactive | 5.01 µM (active) | 3.16 µM (active) | – | 4.65% (inactive) | 12.8% | 19.8% | – | – | – | –
COc1ccccc1CN1CC[C@@]2(CCCN(S(=O)(=O)c3ccccc3)C2)C1 | > 11.4 µM (inactive) | 7.37% (inactive) | 25.1 µM (active) | – | 8.35% (inactive) | > 46 µM (inactive) | inactive | inactive | – | inactive | – | – | 6.22% (inactive) | 0.611% | 10.2% | – | – | – | –
O=C(c1cc(C(F)(F)F)cc(C(F)(F)F)c1)N1CCC2(CC1)CCN(c1ncccn1)CC2 | > 11.4 µM (inactive) | -11.6% (inactive) | inactive | 28.8% (inactive) | -7.73% (inactive) | > 46 µM (inactive) | inactive | inactive | – | – | – | – | 3.41% (inactive) | 13.8% | 23.2% | – | – | – | 1.37% (inactive)
Cc1noc(C)c1C(=O)N1CCC[C@@]2(CCN(Cc3cc(C(F)(F)F)cc(C(F)(F)F)c3)C2)C1 | > 11.4 µM (inactive) | 1.15% (inactive) | inactive | 14.8% (inactive) | 1.36% (inactive) | > 46 µM (inactive) | inactive | inactive | – | inactive | – | inactive | 4.37% (inactive) | 12.5% | 19.6% | – | – | – | –
COc1ccccc1CN1CC[C@@]2(CCCN(C(=O)c3cc(C(F)(F)F)cc(C(F)(F)F)c3)C2)C1 | > 11.4 µM (inactive) | -0.111% (inactive) | 15.8 µM (active) | – | 4.98% (inactive) | > 46 µM (inactive) | inactive | inactive | – | – | – | – | 2.5% (inactive) | 2.09% | 7.48% | – | – | – | –

Reference: PubChem BioAssay (NCATS)
